This note sets out measurements from PubChem BioAssay.

A short description of this test: reversal of MRP1-mediated doxorubicin resistance, pilot screen, H69AR cells, doxorubicin co-treatment (AID 601). The note with it: H69AR cells, CellTiter-Glo, 72 h; compound alone cytotoxicity; at 10 µM. On the technique in general: Cellular ATP, detected with luciferase, serves as a proxy for viable cell number.
In general, viability refers to a read-out of living cells in per cent, often relative to untreated cells. `CC1(C)CC(=O)C2=C(C1)N(Cc1ccco1)C(=O)C2(NC(=O)C1CCCCC1)C(F)(F)F` (centres undefined): the viability was determined as 92.1%.

On to `C=CCn1c(=S)[nH]c2nc3c(cc2c1=O)COC(C)(C)C3`, for which the viability amounted to 77.8%.

As to `CC(=O)Nc1ccc(S(=O)(=O)N(CC(=O)O)Cc2ccccc2)cc1`, the viability came out at 97.7%.

As for `Cc1cccc2cc(C#N)c(SCCN3CCCCC3)nc12`, the viability came to 68.2%.

As for `CSc1nnc(-c2cnccn2)n1C`, the viability turned out to be 90.7%.

On to `COc1ccccc1NC1=NC2(CCCC2)N=C(N)N1`, for which the viability is 99.7%.

Regarding `CC(C)C(c1nnnn1C1CCCC1)N1CCCc2ccccc21` (centres undefined), the viability came to 84.5%.

Regarding `COc1cc(NC(=O)c2cc(-n3cnnc3)ccc2Cl)cc(OC)c1`, the viability came to 104%.

For the compound `Cc1ccc(OCc2nnc(SCC(=O)N3CCOCC3)n2C)cc1`, the viability was determined as 106%.

Consider `CCc1nc(C)ccc1OCC(=O)O`, for which the viability came out at 93%.

For the compound `CCCOc1ccc(N2C(=O)CC(NCCCN3CCC(C(N)=O)CC3)C2=O)cc1` (centres undefined), the viability amounted to 88.6%.

As for `CC1CCCCN1CCNS(=O)(=O)c1ccc2c(c1)oc(=O)n2C` (centres undefined), the viability amounted to 108%.

`COc1cccc(C(c2nnnn2Cc2ccccc2)N2CCN(C(=O)c3ccco3)CC2)c1OC` (centres undefined): the viability was determined as 82.3%.

For `COc1ccc(S(=O)(=O)N2CCC(C(=O)NCc3ccco3)CC2)cc1`, the viability stood at 86.6%.

As to `CSC1CCCCC1(O)CSc1nc2c(cc1C#N)CCCC2` (centres undefined), the viability is 92.6%.

Take `CCSc1nnc(NC(=O)c2cc(C)oc2C)s1`: the viability came out at 99.7%.

As for `COC(=O)c1ccc(CN(c2ccccc2OC)S(=O)(=O)c2cccs2)o1`, the viability was found to be 86.2%.

Consider `O=C1c2cccnc2C(=O)N1c1cccc(-c2nc3ccccc3o2)c1`, for which the viability was 92.9%.

Regarding `COc1ccc(S(=O)(=O)Nc2ccc3c(c2)OCO3)cc1Cl`, the viability was 87.3%.
